The record followed here is PubChem BioAssay.

In experiment [1] the target is Nuclear receptor coactivator 3 (Homo sapiens) (UniProt Q9Y6Q9). In words: NCOA3 GAL4-fusion reporter inhibition – cell-based, luminescence, quadruplicate, confirmation (AID 588792;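 active means mean inhibition over 43.08%, the solvent-only control mean plus 3 SD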;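 further: 0% = DMSO treated cells and 100% = gossypol at 36 µM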). Particulars: HEK293 GAL4-SRC3 luciferase reporter, at 3.6 µM, hits give high values. For orientation: In a reporter assay the amount or activity of a reporter protein is the signal.
Experiment [2] has as its system transactivating tegument protein VP16 (Human herpesvirus 1), Gal4-VP16 luciferase reporter. The experiment can be described thus: repression of VP16-driven luciferase reporter – cell-based, luminescence, high throughput, counter-screen for SRC3 inhibitor project (AID 588794). The following applies: mammalian cells, at 3.6 µM, hits give high values.
The target of experiment [3] is Nuclear receptor coactivator 1 (Homo sapiens) (UniProt Q15788). The experiment can be described thus: NCOA1 GAL4-fusion reporter inhibition – cell-based, luminescence, quadruplicate, confirmation (AID 588820;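 active means mean inhibition above 46.68%, the untreated control wells mean plus 3 SD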;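 further: 0% = DMSO wells and 100% = gossypol 36 µM treated wells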). Particulars: HEK293 GAL4-SRC1 luciferase reporter, at 3.6 µM, hits give high values.
The nature of experiment [4]: repression of VP16-driven luciferase reporter – cell-based, luminescence, high throughput, counter-screen for SRC1 inhibitor project (AID 588824; in the data active means inhibition above about 25%). The following applies: cell-based VP16 transactivation luciferase luminescence; at 3.6 µM; hits give high values.
Experiment [5] is described as follows: StAR promoter reporter inhibitors, counter-screen for LRH-1 inverse agonist project, cell-based, luminescence, high throughput (AID 651611; in the data active means inhibition above about 28%). Particulars: StAR promoter luciferase reporter counterscreen, at 3.6 µM, hits give high values. On the technique in general: A counterscreen serves to expose hits that act by an unwanted route or on another target.
Experiment [6] addresses Nuclear receptor subfamily 5 group A member 2 (Homo sapiens) (UniProt O00482). The experiment can be described thus: NR5A2 activity suppression in reporter cells – cell-based, luminescence, confirmation (AID 651613; in the data active means inhibition above about 42%;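 further: HEK293T cells co-transfected with LRH-1 and StAR promoter luciferase reporter; 0% = vehicle wells and 100% = parental cells lacking receptor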). Particulars: cell-based LRH-1 luciferase reporter, inverse agonism; at 3.6 µM; hits give high values.
The target of experiment [7] is Steroidogenic factor 1 (Homo sapiens) (UniProt Q13285). The experiment can be described thus: inverse agonism at SF1 nuclear receptor – cell-based, luminescence, high throughput, counter-screen for LRH-1 inverse agonist project (AID 651614; in the data active means inhibition above about 44%;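 further: cells cotransfected with StAR promoter reporter and SF1 expression vector; 0% = vehicle on cells with receptor and 100% = vehicle on cells lacking receptor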). The following applies: cell-based SF1 luciferase reporter, at 3.6 µM, hits give high values.
The nature of experiment [8]: compounds suppressing VP16-driven luciferase signal – cell-based, luminescence, high throughput, counter-screen for LRH-1 inverse agonist project (AID 651615; in the data active means inhibition above about 33%). Particulars: Gal4-VP16 luciferase reporter cells, at 3.6 µM, hits give high values.
Experiment [9] can be described thus: reduced OD of V66 E. coli with T4 gene 2 phage – absorbance, RecBCD inhibitor project, confirmation (AID 651982;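 active means mean inhibition over triplicates exceeding the hit threshold derived in the original primary screen, cut at about 11% in these data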). Particulars: E. coli V66 + T4 2- phage, growth OD; at 11.9 µM; hits give high values.
A short description of experiment [10]: bacterial growth inhibition – absorbance, high throughput, counter-screen for RecBCD inhibitor project (AID 651983; in the data active means inhibition above about 20%;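 further: E. coli strain V66 grown with compound alone and no phage infection; 0% = bacteria with DMSO vehicle only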). Particulars: E. coli viability, absorbance (OD) growth; at 11.9 µM; hits give high values.
Experiment [11] can be described thus: reduced optical density, T4-challenged addAB+ bacteria – absorbance, E. coli V3065, T4 phage, counter-screen for RecBCD inhibitor project, confirmation (AID 651984;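 active means mean inhibition above the solvent-only control wells' mean plus 3 SD, cut at about 22% in these data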;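 further: higher means less bacterial growth from phage killing when AddAB is blocked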). The following applies: E. coli expressing H. pylori AddAB + T4 phage, OD growth; at 11.9 µM; hits give high values; gene 2 mutant T4, recBCD-deleted host.
Experiment [12] has as its system transactivating tegument protein VP16 (Human herpesvirus 1). In words: compounds suppressing VP16-driven luciferase signal – cell-based, luminescence, single concentration, counter-screen for SRC2 inhibitor project (AID 652007; in the data active means inhibition above about 36%). The following applies: cell-based VP16 transactivation luciferase reporter, at 8.9 µM, hits give high values.
In experiment [13] the target is Nuclear receptor coactivator 2 (Homo sapiens) (UniProt Q15596). In words: inhibition of GAL4-SRC2 driven luciferase expression – cell-based, luminescence, HEK293, triplicate, confirmation (AID 652008;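 active means mean inhibition above 46.5%, the solvent-only control mean plus 3 SD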;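 further: 0% = DMSO-treated cells and 100% = Gossypol at 36 µM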). The following applies: HEK293 GAL4-SRC2 luciferase reporter, at 8.9 µM, hits give high values.

A number with no mark means an inactive call. Some of the results follow. Calls of active or inactive are those of the source. Unless noted, no stated cut-off is given here; in the data, active means inhibition above about 30%; inactive means the rest.

Nuclear receptor coactivator 2 (Homo sapiens), sequence (Q15596 whole entry, looked up, the tested form may be a part): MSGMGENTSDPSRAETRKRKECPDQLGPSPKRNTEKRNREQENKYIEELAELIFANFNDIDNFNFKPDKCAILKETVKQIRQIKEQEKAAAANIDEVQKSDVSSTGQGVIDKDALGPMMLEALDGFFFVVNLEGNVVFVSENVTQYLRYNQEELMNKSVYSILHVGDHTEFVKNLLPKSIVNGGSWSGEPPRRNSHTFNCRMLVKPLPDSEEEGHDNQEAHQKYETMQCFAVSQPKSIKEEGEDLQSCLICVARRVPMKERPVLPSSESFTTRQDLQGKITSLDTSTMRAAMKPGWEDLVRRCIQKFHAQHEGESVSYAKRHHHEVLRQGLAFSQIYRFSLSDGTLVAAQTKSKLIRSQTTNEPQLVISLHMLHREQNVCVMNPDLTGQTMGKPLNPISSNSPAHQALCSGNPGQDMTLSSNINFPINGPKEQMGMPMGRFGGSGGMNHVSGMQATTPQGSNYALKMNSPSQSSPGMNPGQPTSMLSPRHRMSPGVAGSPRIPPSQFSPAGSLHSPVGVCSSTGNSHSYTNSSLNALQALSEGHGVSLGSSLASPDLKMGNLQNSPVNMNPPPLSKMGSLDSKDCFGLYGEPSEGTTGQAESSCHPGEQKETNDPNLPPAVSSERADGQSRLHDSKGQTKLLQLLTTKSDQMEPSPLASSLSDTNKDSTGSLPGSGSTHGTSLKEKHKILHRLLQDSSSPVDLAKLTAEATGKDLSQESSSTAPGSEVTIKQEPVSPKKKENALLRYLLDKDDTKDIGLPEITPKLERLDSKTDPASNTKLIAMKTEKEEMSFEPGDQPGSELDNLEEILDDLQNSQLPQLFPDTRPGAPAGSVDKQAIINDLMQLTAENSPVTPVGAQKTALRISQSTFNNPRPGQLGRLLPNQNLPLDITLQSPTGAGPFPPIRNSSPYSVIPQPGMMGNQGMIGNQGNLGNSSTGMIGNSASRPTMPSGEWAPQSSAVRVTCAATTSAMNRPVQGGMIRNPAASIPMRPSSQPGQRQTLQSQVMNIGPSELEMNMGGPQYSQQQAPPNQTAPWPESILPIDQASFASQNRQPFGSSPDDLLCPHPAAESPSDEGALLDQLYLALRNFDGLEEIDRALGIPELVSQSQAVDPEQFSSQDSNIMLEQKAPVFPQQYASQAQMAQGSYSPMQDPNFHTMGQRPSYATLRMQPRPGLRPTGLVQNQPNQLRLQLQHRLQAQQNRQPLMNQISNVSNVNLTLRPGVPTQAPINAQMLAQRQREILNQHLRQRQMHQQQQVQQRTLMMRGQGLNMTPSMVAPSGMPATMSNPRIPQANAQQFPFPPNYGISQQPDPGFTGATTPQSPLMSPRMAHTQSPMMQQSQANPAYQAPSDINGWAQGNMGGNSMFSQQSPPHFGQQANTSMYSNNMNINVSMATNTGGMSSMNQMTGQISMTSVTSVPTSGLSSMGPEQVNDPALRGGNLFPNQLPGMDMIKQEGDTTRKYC
Steroidogenic factor 1 (Homo sapiens), sequence (Q13285 whole entry, looked up, the tested form may be a part): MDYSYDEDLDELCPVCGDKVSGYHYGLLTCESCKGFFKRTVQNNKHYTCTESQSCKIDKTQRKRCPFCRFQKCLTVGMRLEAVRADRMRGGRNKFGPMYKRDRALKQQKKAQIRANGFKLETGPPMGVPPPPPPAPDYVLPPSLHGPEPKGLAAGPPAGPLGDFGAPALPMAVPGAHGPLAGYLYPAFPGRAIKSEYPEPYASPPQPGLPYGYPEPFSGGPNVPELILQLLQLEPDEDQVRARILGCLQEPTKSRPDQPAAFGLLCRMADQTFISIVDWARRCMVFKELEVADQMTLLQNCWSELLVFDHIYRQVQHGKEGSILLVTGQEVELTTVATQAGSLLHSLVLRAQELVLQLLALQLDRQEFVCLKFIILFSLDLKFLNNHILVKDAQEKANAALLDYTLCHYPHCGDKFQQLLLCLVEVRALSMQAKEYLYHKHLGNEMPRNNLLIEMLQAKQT
Nuclear receptor coactivator 1 (Homo sapiens), sequence (Q15788 whole entry, looked up, the tested form may be a part): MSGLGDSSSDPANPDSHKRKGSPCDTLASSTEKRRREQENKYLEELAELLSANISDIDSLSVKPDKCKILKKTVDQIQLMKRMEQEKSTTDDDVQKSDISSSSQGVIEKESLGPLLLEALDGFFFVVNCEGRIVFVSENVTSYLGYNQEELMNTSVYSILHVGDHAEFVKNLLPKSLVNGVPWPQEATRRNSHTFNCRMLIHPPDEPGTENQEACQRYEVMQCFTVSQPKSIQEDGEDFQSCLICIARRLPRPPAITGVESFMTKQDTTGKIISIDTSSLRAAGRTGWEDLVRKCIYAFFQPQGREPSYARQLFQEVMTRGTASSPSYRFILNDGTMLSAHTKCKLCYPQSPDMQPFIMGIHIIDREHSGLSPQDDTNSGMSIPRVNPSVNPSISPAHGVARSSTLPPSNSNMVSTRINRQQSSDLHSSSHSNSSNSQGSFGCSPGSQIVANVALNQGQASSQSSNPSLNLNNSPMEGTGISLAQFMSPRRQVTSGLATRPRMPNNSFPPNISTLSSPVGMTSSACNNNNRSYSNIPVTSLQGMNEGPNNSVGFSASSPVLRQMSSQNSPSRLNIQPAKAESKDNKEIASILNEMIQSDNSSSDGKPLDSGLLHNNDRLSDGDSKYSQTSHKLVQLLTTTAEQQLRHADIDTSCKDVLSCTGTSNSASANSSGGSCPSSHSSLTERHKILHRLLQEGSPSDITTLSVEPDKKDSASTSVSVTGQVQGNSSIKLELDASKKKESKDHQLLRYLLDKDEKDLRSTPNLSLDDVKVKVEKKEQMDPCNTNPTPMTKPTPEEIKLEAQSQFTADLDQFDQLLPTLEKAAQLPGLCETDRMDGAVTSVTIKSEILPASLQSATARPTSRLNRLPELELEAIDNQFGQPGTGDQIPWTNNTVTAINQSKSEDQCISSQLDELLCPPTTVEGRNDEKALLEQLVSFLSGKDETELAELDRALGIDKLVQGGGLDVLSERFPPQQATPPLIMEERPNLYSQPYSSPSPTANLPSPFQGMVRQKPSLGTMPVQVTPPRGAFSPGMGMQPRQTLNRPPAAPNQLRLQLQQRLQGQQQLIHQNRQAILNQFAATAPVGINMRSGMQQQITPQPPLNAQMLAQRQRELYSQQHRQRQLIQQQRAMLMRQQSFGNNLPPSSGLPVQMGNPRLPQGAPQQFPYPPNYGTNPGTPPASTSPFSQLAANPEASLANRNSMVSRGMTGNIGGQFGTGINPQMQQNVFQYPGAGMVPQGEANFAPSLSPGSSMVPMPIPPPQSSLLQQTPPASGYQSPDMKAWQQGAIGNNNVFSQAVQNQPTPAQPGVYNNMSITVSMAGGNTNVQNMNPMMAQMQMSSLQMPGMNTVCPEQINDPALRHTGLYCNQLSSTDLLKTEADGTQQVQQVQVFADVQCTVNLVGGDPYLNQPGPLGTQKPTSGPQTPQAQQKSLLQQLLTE
Nuclear receptor subfamily 5 group A member 2 (Homo sapiens), sequence (O00482 whole entry, looked up): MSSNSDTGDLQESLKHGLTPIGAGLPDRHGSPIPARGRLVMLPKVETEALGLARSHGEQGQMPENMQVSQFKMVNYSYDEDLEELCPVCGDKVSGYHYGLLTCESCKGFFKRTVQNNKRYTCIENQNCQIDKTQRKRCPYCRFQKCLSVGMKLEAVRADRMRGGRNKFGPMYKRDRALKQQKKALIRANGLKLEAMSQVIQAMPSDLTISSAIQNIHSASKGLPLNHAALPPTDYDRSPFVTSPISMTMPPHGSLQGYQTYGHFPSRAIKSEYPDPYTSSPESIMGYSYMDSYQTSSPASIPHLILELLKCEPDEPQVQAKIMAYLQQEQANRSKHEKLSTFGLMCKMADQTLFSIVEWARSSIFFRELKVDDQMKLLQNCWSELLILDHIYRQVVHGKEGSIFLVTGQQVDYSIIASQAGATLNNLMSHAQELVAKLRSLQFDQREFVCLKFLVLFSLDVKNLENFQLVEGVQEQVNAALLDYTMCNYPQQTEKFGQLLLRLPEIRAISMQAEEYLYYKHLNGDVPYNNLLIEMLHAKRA

The term inhibition denotes the relative decrease from the control value, in per cent. For the compound `CN(Cc1ccccc1)C1=CC(=[N+]2CCCCC2)CC(C)(C)C1`, the inhibition in experiment [1] is 43.1% (active); in experiment [2], 73.6% (active); in experiment [3] it was 44.8%; in [4], 75.8% (active); in experiment [5] it was 68% (active); in experiment [6] it was 108% (active). Also, the figures for the inhibition in [7] and in experiment [8] were 90.6% (active) and 91.1% (active), respectively.

For the compound `NC(=O)c1cccc(-c2cnc(N)c(C(=O)c3cccnc3)n2)c1`, the inhibition in experiment [1] is 76.7% (active); in experiment [2] it was 49.5% (active); in experiment [3] it was 65.9% (active); in [4], 48.5% (active); in [5], 59.9% (active); in experiment [6], 72.6% (active). In addition, the inhibition was 67.2% (active) in experiment [7] and 72.7% (active) in [8].

For the compound `NC(=S)NN=Cc1cc(-c2cccc(N)c2)ccn1`, the inhibition in experiment [1] is 77.3% (active); in [2], 53% (active); in experiment [3], 64.1% (active); in experiment [4], 52.2% (active); in experiment [5], 75.3% (active); in experiment [6], 93.6% (active). Moreover, the inhibition in experiment [7] was 88% (active); in experiment [8] it was 72.4% (active).

For the compound `CCCCCCCn1c2c(c(=N)c3c1CCC3)CCCC2`, the inhibition was 70.2% (active) in [1]; 81.8% (active) in experiment [2]; 56.2% (active) in experiment [3]; 83.4% (active) in [4]; 79.3% (active) in [5]; 110% (active) in experiment [6]. In addition, the inhibition in [7] is 95.8% (active); in experiment [8], 98.2% (active).

With `CCOc1ccc(C(=O)Nc2cnn(Cc3ccc(Cl)c(Cl)c3)c2)cc1`, the inhibition was 16% in [1]; 44.1% (active) in experiment [2]; 26.8% in [3]; 36.8% (active) in experiment [4]; 39% (active) in experiment [5]; 62.7% (active) in experiment [6]. In addition, the values for the inhibition in experiment [7] and in experiment [8] were 60.1% (active) and 70.5% (active), respectively.

`S=C(NN=C(c1ccccc1)c1ccccn1)N(Cc1ccccn1)Cc1ccccn1`: the inhibition in [1] is 84% (active); in experiment [2], 87.2% (active); in experiment [3], 85% (active); in experiment [4], 89.7% (active); in experiment [5], 91% (active); in [6], 105% (active). The inhibition was 96.4% (active) in [7] and 77.2% (active) in [8].

`CN(C)c1ccc(/C=C/c2ccc3ccccc3[n+]2C)cc1`: the inhibition is 62.3% (active) in [1]; 74.5% (active) in experiment [2]; 32.4% in experiment [3]; 74.3% (active) in experiment [4]; 58.5% (active) in experiment [5]; 76.8% (active) in [6]. Further, the inhibition is 76.6% (active) in experiment [7] and 70.9% (active) in experiment [8].

With `COc1ccc(OC)c(Cc2cnc3nc(N)nc(N)c3c2C)c1`, the inhibition was 67% (active) in experiment [1]; 27.5% in experiment [2]; 59.9% (active) in experiment [3]; 28.4% (active) in [4]; 80.7% (active) in experiment [5]; 62.3% (active) in [6]. Moreover, the inhibition in [7] was 52.5% (active); in experiment [8], 43.9% (active); in experiment [9], 79.8% (active); in experiment [10], 79.2% (active); in experiment [11], 85.3% (active).

As to `CCCCC[n+]1cccc2c3ccccc3ccc21`, the inhibition in experiment [1] was 39.9%; in experiment [2] it was 59% (active); in [3], 30.7%; in experiment [4] it was 59% (active); in experiment [5], 51.5% (active); in [6], 90% (active). Also, the inhibition is 81.5% (active) in experiment [7] and 77% (active) in experiment [8].

As for `CCN(CC)c1ccc2nc3ccccc3[n+](CC)c2c1`, the inhibition in experiment [1] was 50.2% (active); in [2], 54.2% (active); in experiment [3], 40.5%; in experiment [4], 59.6% (active); in experiment [5] it was 69.4% (active); in experiment [6], 88.3% (active). Moreover, the inhibition in experiment [7] is 80.2% (active); in [8], 68.7% (active).

With `COc1ccccc1NC(=S)NN=C(C)c1ccccn1`, the inhibition in experiment [1] was 4.97%; in experiment [2] it was 65.2% (active); in experiment [3], -16.5%; in [4], 64% (active); in [5], 81.8% (active); in experiment [6] it was 98.4% (active). Further, the figures for the inhibition in experiment [7] and in experiment [8] were 85.8% (active) and 70.8% (active), respectively.

With `COc1cc(Cn2c3ccc(NC(=O)CCc4ccc(O)cc4)cc3c(=O)n2C)ccc1F`, the inhibition is 42.6% in experiment [1]; 61.3% (active) in experiment [2]; 31.5% in experiment [3]; 56.6% (active) in experiment [4]; 56% (active) in experiment [5]; 70.8% (active) in experiment [6]. Also, the inhibition in experiment [7] was 69.3% (active); in experiment [8], 71.1% (active).

Take `COC(=O)c1ccc2nc(Nc3nc4c(F)cc(F)cc4s3)sc2c1`: the inhibition in experiment [1] was 23.9%; in [2], 40.6% (active); in [3], -34.6%; in experiment [4], 36.7% (active); in experiment [5], 28.2% (active); in [6], -92.1%. In addition, the inhibition in experiment [7] is 25.5%; in experiment [8], -29.2%; in [12], -2.64%; in [13], 61.1% (active).

In the case of `O=C(NCCc1ccccc1)c1ccc2c(c1)OCCO2`, the inhibition is 41.6% in [1]; 11.9% in experiment [2]; -81.6% in experiment [3]; 0.41% in experiment [4]; 29.6% (active) in [5]; -10.6% in experiment [6]. For the same compound, the inhibition in experiment [7] is 42%; in [8], 7.34%; in experiment [12], 44.1% (active); in [13], 77.7% (active).

On to `CN(C(=O)COc1ccccc1C(=O)NCCOc1ccccc1)c1ccccc1`, for which the inhibition is 20.1% in [1]; 32.4% (active) in experiment [2]; -24.3% in experiment [3]; 32.8% (active) in experiment [4]; 63.6% (active) in [5]; 31.8% in experiment [6]. In addition, the inhibition in experiment [7] is 54.3% (active); in experiment [8], 37.1% (active); in experiment [12] it was 36.4% (active); in experiment [13], 47.3% (active).

Turning to `Nc1nc(F)nc2c1ncn2[C@@H]1O[C@H](CO)[C@@H](O)[C@H]1O`, the inhibition in [1] was 98% (active); in experiment [2] it was 93.4% (active); in experiment [3], 82.7% (active); in [4], 94.4% (active); in experiment [5] it was 94.5% (active); in experiment [6] it was 108% (active). For the same compound, the inhibition in experiment [7] was 96.2% (active); in [8], 98.7% (active); in experiment [12], 76.6% (active); in experiment [13] it was 77.6% (active).
